Compound activity deposited in PubChem BioAssay by Sanford-Burnham Center for Chemical Genomics.
Cardio protect: cardioprotection against H2O2-induced cell death, primary screen, uHTS, H9c2 cells, ATPLite luminescence; H9c2 cardiomyocytes, H2O2 injury protection, 2 h; protection from H2O2 cell death, % at 20 µM; 360,000 compounds, 0.63% hits; AID 588492, 2011;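 active = compounds giving at least 50% protection of heart cells from peroxide-induced death in the single-dose screen, raw or plate-pattern-corrected value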
CRFBP-R2 block: antagonists of CRF-BP/CRF-R2 complex, primary screen, cell-based, HEK293, calcium dye fluorescence, uHTS | CRF-induced calcium fluorescence | inhibition, % at 11.8 µM | 350,000 compounds, 0.59% hits;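 active = inhibition of the ligand-induced calcium signal above about 50% at the single tested concentration, limit read from the data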
FAS TE block: FAS thioesterase domain inhibitors, primary screen, biochemical, fluorescence intensity, uHTS; Fatty acid synthase (Homo sapiens), P49327; inhibition, % at 15 µM; recombinant FAS-TE, OMFH fluorogenic substrate, fluorescence endpoint; AID 602261, 2012; 360,000 compounds, 0.67% hits;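 active = compounds whose normalised, plate-corrected inhibition of enzyme fluorescence in the single-dose primary screen is 50% or more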
Target sequence (P49327 whole entry, looked up, the tested form may be a part): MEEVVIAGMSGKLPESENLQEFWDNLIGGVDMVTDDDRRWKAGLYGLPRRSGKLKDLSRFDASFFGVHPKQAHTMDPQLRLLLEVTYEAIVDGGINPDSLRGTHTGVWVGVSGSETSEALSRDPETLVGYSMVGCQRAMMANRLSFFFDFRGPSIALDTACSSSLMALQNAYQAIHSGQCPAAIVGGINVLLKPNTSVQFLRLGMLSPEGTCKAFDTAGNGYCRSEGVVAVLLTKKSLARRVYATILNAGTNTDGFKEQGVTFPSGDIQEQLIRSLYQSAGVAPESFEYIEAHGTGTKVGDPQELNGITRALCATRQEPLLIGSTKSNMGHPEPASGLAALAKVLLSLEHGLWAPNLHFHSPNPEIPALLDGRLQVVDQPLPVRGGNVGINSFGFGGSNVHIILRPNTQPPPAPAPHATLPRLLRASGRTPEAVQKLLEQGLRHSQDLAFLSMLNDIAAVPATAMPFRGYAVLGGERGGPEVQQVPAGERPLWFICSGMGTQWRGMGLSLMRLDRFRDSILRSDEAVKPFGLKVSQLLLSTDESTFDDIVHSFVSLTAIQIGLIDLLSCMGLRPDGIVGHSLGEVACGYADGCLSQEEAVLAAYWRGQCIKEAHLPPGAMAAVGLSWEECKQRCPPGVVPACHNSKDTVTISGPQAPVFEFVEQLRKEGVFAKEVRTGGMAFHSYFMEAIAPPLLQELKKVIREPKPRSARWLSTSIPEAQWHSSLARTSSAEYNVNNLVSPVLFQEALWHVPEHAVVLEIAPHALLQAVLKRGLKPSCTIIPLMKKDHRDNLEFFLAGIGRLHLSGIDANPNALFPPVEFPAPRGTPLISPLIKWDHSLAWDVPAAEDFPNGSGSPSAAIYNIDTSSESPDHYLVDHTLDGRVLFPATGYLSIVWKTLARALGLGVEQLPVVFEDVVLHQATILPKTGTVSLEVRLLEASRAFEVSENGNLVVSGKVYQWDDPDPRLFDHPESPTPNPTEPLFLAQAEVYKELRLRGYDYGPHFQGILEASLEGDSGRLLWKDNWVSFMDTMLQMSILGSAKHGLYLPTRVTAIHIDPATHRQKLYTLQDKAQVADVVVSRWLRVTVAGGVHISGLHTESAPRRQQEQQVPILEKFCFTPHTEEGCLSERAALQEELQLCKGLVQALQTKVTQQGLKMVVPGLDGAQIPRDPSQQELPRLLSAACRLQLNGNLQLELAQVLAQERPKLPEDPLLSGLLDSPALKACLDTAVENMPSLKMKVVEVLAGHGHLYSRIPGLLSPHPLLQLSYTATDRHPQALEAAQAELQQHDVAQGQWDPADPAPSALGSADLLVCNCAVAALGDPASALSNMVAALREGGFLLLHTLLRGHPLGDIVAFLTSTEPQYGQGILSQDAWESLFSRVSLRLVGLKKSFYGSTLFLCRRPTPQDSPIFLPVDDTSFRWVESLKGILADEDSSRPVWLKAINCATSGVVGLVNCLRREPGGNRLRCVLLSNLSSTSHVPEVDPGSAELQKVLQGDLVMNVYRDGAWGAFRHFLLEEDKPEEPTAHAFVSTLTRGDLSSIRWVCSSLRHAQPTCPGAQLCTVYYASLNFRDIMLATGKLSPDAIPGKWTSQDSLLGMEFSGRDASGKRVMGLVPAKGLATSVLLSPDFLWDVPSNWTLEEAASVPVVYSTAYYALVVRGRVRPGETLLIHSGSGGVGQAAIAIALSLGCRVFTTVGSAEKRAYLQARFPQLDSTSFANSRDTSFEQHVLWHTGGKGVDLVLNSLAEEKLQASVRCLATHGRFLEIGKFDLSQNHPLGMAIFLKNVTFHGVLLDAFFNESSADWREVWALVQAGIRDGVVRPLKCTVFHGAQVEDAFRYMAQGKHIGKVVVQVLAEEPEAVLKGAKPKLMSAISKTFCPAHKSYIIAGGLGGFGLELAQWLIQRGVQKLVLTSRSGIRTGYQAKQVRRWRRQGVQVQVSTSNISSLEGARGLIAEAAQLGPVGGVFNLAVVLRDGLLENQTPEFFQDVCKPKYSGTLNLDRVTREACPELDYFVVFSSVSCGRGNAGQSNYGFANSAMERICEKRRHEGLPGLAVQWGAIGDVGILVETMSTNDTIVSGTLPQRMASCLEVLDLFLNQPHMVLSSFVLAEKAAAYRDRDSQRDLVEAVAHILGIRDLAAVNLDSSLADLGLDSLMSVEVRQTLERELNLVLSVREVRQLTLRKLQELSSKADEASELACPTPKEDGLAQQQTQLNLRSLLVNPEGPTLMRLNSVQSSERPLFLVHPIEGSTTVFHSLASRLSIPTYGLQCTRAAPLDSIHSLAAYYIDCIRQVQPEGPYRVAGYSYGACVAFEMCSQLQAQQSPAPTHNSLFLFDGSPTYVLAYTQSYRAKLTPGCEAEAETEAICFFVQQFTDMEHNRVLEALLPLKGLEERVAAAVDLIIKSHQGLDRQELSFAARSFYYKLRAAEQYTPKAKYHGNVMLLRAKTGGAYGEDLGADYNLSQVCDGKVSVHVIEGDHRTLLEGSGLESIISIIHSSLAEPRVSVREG
PfGluPho inh: PfG6PD enzyme inhibitors, primary screen, biochemical, fluorescence intensity, uHTS; glucose-6-phosphate dehydrogenase-6-phosphogluconolactonase (Plasmodium falciparum 3D7); PfGluPho enzyme, NADPH resazurin-diaphorase fluorescence; inhibition, % at 20 µM; 350,000 compounds, 0.78% hits;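 active = inhibition reaching at least a set limit at 20 µM in the primary screen, cut at about 59% in these data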
CRFR2-BP ag: agonists of CRF-BP/CRF-R2 complex, primary screen, cell-based, HEK293, calcium dye fluorescence, uHTS; calcium dye fluorescence (FLIPR); percent of saturating CRF peptide response; activation, % at 13.2 µM; 350,000 compounds, 0.46% hits;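 active = activation of at least 50%, plus an integration ratio under a set limit after plate pattern correction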
aDG glyco up: activators of alpha-DG glycosylation, primary screen, uHTS, Pro5-aDG cells, AlphaScreen | alpha-DG glycosylation AlphaScreen (IIH6); 0% Pro5, 100% B10-LARGE cell signal | activation, % at 10 µM | 360,000 compounds, 0.22% hits;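 active = activation of at least 8% versus controls, or a plate z-score of at least 8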;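 also: Pro5 are CHO cells carrying HIG-tagged alpha-DG that lacks glycosylation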
A number is an active result; - = inactive; . = no result given. Rows were chosen to be rich in hits. Some 3.2% of all compounds tested hit in one or more screens of this group.

SMILES	Cardio protect	CRFBP-R2 block	FAS TE block	PfGluPho inh	CRFR2-BP ag	aDG glyco up
C#CCOCCOCCOCCNc1nc(N2CCN(C(=O)CCCCCCCCCCNC(=O)[C@H](CCCCN)n3cc(CCCC(=O)O)nn3)CC2)nc(N2CCN(C(=O)CCCCCCCCCCNC(=O)[C@H](CCCCN)n3cc(CCCC(=O)O)nn3)CC2)n1	-	-	-	-	-	-
O=C(CCn1c2c(c3ccccc31)CCCC2)NNC(=O)c1ccccc1C(=O)O	-	-	-	-	55.5	-
C#CCOCCOCCOCCNc1nc(N2CCN(C(=O)CCCCCCCCCCNC(=O)[C@H](CCCCN)n3cc(C)nn3)CC2)nc(N2CCN(C(=O)CCCCCCCCCCNC(=O)[C@@H]([C@H](C)CC)n3cc(CCCCCN)nn3)CC2)n1	-	.	-	.	.	-
CCOC(=O)c1ccc(-c2ccc(/C=C(\C#N)C(=O)NCC3CCCO3)o2)cc1 (stereo unspecified)	52.2	-	-	-	-	-
CC1=C(C(=O)N(C(C)C)C(C)C)CC(CC(=O)NC2CCCC2)C(=O)N1Cc1ccccc1 (stereo unspecified)	-	-	-	-	-	-
Cc1cc2c(Nc3cccc(O)c3)ncnc2s1	-	-	-	-	-	-
COc1ccc(C(CC(=O)Nc2ccc(F)cc2)c2ccccc2)cc1 (stereo unspecified)	-	52	-	-	-	-
COc1cccc(/C=N/Nc2nc(Nc3ccccc3)nc(-n3nc(C)cc3C)n2)c1O	74	-	-	-	-	-
CCCCCc1ccc2cc(C#N)ccc2n1	-	.	-	.	.	-
Cc1ccc(-n2c(N)c(C(=O)N3CCCCC3)sc2=S)cc1	-	-	-	-	-	-
CCCN(C(=O)COc1ccc(C(C)=O)cc1OC)C1CCS(=O)(=O)C1 (stereo unspecified)	-	-	-	-	-	-
COc1ccc(NC2CCCN(C(=O)c3cccc(C)n3)C2)cc1OC (stereo unspecified)	-	103	-	-	-	-
FC(F)(F)c1cnc(NNC(=S)Nc2ccc(Cl)cc2)c(Cl)c1	-	-	-	-	51.9	-
COC(=O)c1ccc(-c2n[nH]c(=O)c3ccccc23)cc1	-	-	-	-	-	-
COc1ccc(NC(=O)COc2ccc(C(=O)OCC(=O)N(C(C)C)C(C)C)cc2OC)cc1	-	-	-	-	-	-
COc1ccc2[nH]c(=O)c(CN(Cc3nnnn3Cc3ccccc3)CC3CCCO3)cc2c1 (stereo unspecified)	66.8	-	-	-	-	-
CCOc1ccc(N(C(C)C(=O)Nc2ccc(OC)cc2)S(C)(=O)=O)cc1 (stereo unspecified)	-	-	-	-	-	-
COc1ccccc1/C=C/C=C1\Oc2c(ccc(O)c2CN2CCN(CCO)CC2)C1=O	-	-	-	-	59	-
COC(=O)c1ccc(CNC(=O)COC(=O)CC23CC4CC(CC(Br)(C4)C2)C3)cc1	-	51.1	-	-	-	-
O=C(c1ccc(NS(=O)(=O)c2cccc([N+](=O)[O-])c2)cc1)N1CCCCCC1	-	114.7	-	-	-	-
O=C(O)c1ccc(-c2nc(-c3cccc(C(F)(F)F)c3)cs2)cc1	-	-	-	-	-	-
Cn1cc(CN2CCCC(C(=O)Nc3cccc(-c4cc5ccccc5[nH]4)c3)C2)cn1 (stereo unspecified)	-	-	-	-	-	-
Cc1cccc(NC(=O)CCOc2ccccc2)c1C	-	-	-	-	-	-
COc1cc(-c2ccc3oc(-c4ccsc4)cc(=O)c3c2)cc(OC)c1OC	55.9	-	-	-	-	-
O=C(O)C1C2C=CC(O2)C1C(=O)Nc1ccc(S(=O)(=O)Nc2ccccc2)cc1 (stereo unspecified)	-	54	-	-	-	-
Cn1c(C2=C(O)CN(Cc3ccccc3)C2=N)nc2ccccc21	-	-	-	-	-	-
Oc1ccc(/C=N/Nc2cc(N3CCOCC3)nc(N3CCOCC3)n2)cc1O	53	-	-	-	-	-
